Laboratory results published in PubChem BioAssay AID504332 (National Center for Advancing Translational Sciences (NCATS), 2011).
Hit rate of the full screen: of about 350,000 compounds, about 31,000 (8.9%) were called active. Inconclusive results (about 15%) are left out. The sample as a whole holds a higher share of actives than the screen did. A number with no mark means an inactive call. The call rests on the fitted dose curve; in most records, active means well fitted inhibition curve with a large enough effect; inconclusive means small, poorly fitted or top-dose-only effect; inactive means no such curve, though single readings can be large or run the other way.

target: Histone-lysine N-methyltransferase EHMT2 (Homo sapiens) (UniProt Q96KQ7); assay: qHTS Assay for Inhibitors of Histone Lysine Methyltransferase G9a; conditions: G9a H3K9 monomethylation, AlphaScreen, 2 h; series mostly up to 59 µM; activity, negative = inhibition: at the top concentration; further: nearly all actives have a fitted effect of over 75% in size
Summary of the method: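 Compounds were preincubated with 20 nM G9a for 15 min, after which biotinylated H3K9 peptide (500 nM) and SAM (20 uM) started a 2 h room-temperature reaction. Monomethylated product was quantified by antibody-based AlphaScreen chemiluminescence.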
On the % scale 0 is the no-effect control and ±100 the full control effect; potency means the concentration at half of the fitted maximal effect.

Sequence of Histone-lysine N-methyltransferase EHMT2 (Homo sapiens) (Q96KQ7 913-1193 limits assumed): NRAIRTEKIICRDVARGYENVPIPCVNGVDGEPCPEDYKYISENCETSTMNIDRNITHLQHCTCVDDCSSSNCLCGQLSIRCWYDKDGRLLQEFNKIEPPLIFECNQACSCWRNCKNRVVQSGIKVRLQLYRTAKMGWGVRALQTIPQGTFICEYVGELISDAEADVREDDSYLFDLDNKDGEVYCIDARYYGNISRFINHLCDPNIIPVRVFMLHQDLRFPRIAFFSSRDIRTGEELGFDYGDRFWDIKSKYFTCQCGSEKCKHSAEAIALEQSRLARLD

| SMILES | activity, negative = inhibition | Potency |
| --- | --- | --- |
| CCOc1ccc(C(=O)CCC(=O)NC2=NCCS2)cc1 | 2.24% [at 0.501 µM] | – |
| COCCn1c(CCC(=O)Nc2cc(C)ccc2C)nc2cccnc21 | 22.5% | – |
| Cc1cc([N+](=O)[O-])c(N2CCC[C@@H]2C(=O)O)c([N+](=O)[O-])c1 | 9.82% | – |
| O=[N+]([O-])c1ccc(N2CCN(c3ccc(O)cc3)CC2)c(Cl)c1 | – | 3.16 µM (active) |
| COc1ccccc1OCC(O)CN1CCOCC1 (stereo not drawn) | 16.1% | – |
| COc1ccc(C(=O)OC(C)C(=O)NC2CCCC2)cc1S(=O)(=O)N1CCOCC1 (stereo not drawn) | 22.8% [at 12.7 µM] | – |
| CCOC(=O)C1CCCN(C(=O)c2ccc3c(c2)sc2nc(-c4ccc(CC)cc4)cn23)C1 (stereo not drawn) | -3.51% | – |
| O=C(c1cccs1)N1CCN(C(=O)N2CCOCC2)CC1 | 24.4% | – |
| CC(C)(C)c1ccc(C(=O)Nc2ccc3c(c2)CCCN3C(=O)c2cccs2)cc1 | -0.495% | – |
| COc1ccc(NC(=O)N2CCCn3nc(C)cc32)cc1OC | 5.44% | – |
| Cn1c(=O)c2c(n3c4ccccc4nc13)NC(=O)CC2c1cccc(Cl)c1 (stereo not drawn) | -19.9% | – |
| COc1ccccc1OCC(=O)OCc1cc(-c2ccco2)on1 | 3.66% [at 12.7 µM] | – |
| Cc1c(C(=O)N2CCOCC2)[nH]c2ccc(OCc3ccccc3)cc12 | -37.5% [at 12.7 µM] | – |
| C(=N/N1CCN(c2ccccc2)CC1)/c1cccs1 | – | 10 µM (active) |
| NS(=O)(=O)c1ccc(CCNC(=O)COC(=O)COc2cccc(C(F)(F)F)c2)cc1 | -4.95% [at 12.7 µM] | – |
| O=C1Nc2ccc(Br)cc2/C1=N/N=C/C1=C(N2CCOCC2)C(=C\c2ccccc2)/CC1 | – | 12.6 µM (active) |
| CN(CC(=O)Nc1cccc(F)c1)C(=O)CC1CCCC1 | -24.7% [at 102 µM] | – |
| Cn1c(-c2sc3cc(C(F)(F)F)cnc3c2-c2ccccc2)n[nH]c1=S | – | 2.24 µM (active) |
| CCOC(=O)/C(C#N)=C/c1ccc(N2CCCCC2)cc1 | 442% [at 102 µM] | – |
| COc1ccc(OCc2ccc(-c3nc4ccccc4c(=O)n3N)o2)cc1 | 14.4% [at 2.33 µM] | – |
| Cc1cc(-c2cccs2)nc(-n2cccc2)n1 | 151% | – |
| CCOC(=O)c1c(-c2ccccc2)oc2cc(Br)c(O)cc12 | 16.8% [at 102 µM] | – |
| CC1(C)O[C@H]2CC(=O)OCC23[C@H]2CC[C@@]4(C)[C@H](c5ccoc5)OC(=O)[C@H]5O[C@]54[C@]2(C)C(=O)C[C@@H]13 (stereo partly drawn) | 12.6% [at 12.7 µM] | – |
| CCCCn1c(N)c(N(CC(C)C)C(=O)C2CSC3(C)CCC(=O)N23)c(=O)[nH]c1=O (stereo not drawn) | – | 50.1 µM (active) |

| SMILES | activity, negative = inhibition | Potency |
| --- | --- | --- |
| CCn1c(C(C)NC(=O)c2ccc(C)cc2)n[nH]c1=S (stereo not drawn) | – | 39.8 µM (active) |
| O=S(=O)(c1ccc2nc(N3CCN(c4cccc(Cl)c4)CC3)ccc2c1)N1CCCCC1 | 8.8% | – |
| CCCCn1c(=S)[nH]c2ncccc2c1=O | 17.8% [at 2.33 µM] | – |
| COc1ccc2ccn(C)c2c1 | -0.398% [at 0.501 µM] | – |
| CCN1CCN(CC(=O)c2cc(OC)c(OC)c(OC)c2)CC1 | – | 39.8 µM (active) |
| Cc1noc(C)c1C(=O)NCC1COc2ccccc2O1 (stereo not drawn) | -3.43% [at 2.33 µM] | – |
| COc1cc(C(C)=O)ccc1OC(C)C(=O)Nc1ccc(S(=O)(=O)N2CCCC2)cc1 (stereo not drawn) | 9.79% [at 12.7 µM] | – |
| O=C(Nc1ccccc1-c1ccccc1)c1ccccc1[N+](=O)[O-] | 6.77% [at 102 µM] | – |
| Cc1cccc(OCC(=O)NC2CC(C)(C)NC(C)(C)C2)c1 | 5.25% [at 102 µM] | – |
| Cc1ccccc1NC(=O)Cn1c(=O)n(CCCCC(=O)NCc2ccccc2Cl)c(=O)c2ccccc21 | -25.2% | – |
| CCn1c(SCC(=O)NCC2CCCO2)nc2ccccc21 (stereo not drawn) | 19.8% [at 12.7 µM] | – |
| Cn1c(SCC(=O)N2CCOCC2)nnc1-c1ccc(NC(=O)c2ccccc2F)cc1 | – | 50.1 µM (active) |
| CCOc1ccc(CNC(=O)c2cc(=O)[nH]c3ccc(S(=O)(=O)N4CCCCC4)cc23)cc1 | 1.87% | – |
| S=C(Nc1cccnc1)Nc1ccccn1 | -8.13% [at 2.33 µM] | – |
| COc1ccc(Cl)cc1NC(=O)c1oc(C)nc1C | 10.9% [at 12.7 µM] | – |
| OC(C#CCN1CCOCC1)(c1ccccc1)C1CCCCC1 (stereo not drawn) | -18.1% | – |
| Oc1ccccc1-c1nc(/C=C/c2ccc(F)cc2)no1 | -6.97% | – |
| COc1ccc(C(C)NC(=O)C23CC4CC(CC(C4)C2)C3)cc1 (stereo not drawn) | 23.9% [at 102 µM] | – |
| CN(Cc1ccccc1)C(=O)CCS(=O)(=O)c1cc(Br)cc2c1N(C(=O)C1CC1)CC2 | -27.6% | – |
| Cc1ccc2cccc(NC(=O)C(C)Oc3ccc(C)c(C)c3)c2n1 (stereo not drawn) | 0.0636% | – |
| Cc1cccc2c(=O)cc(CSc3ccccc3NC(=O)C(C)C)[nH]c12 | -21.4% | – |
| Cc1ccc(CSCC(=O)N(C)CC(=O)Nc2cccc(F)c2)cc1 | 5.8% [at 102 µM] | – |
| COc1ccccc1CCNC(=O)C(=O)NCCC1CCCCN1S(=O)(=O)c1cccs1 (stereo not drawn) | -9.04% [at 102 µM] | – |
| Cc1ccc(Nc2ccc3cc(S(=O)(=O)N4CCCCC4)ccc3n2)cc1F | 1.39% | – |
